Hits are enriched below; roughly 1.8% of the tested compounds scored in any of these assays.
GLP1R ag: agonists of human GLP-1 receptor | HEK293 GLP-1R CRE-luciferase, luminescence, 4-6 h; cells express a hypersensitive GLP-1R form | Potency, µM (doses to about 45.6 µM), without a hit: at the top dose activation, actives largely listed as activators | 380,000 tested, 0.007% active | AID 624172; note: potency is the fitted concentration of half-maximal effect; % of control where 0% means no effect
TRPML1 inh: blocks the human TRPML1 channel; TRPML1-inducible cells, Ca2+ dye fluorescence, FDSS; stronger effect = lower value; inhibition of EC80 agonist-evoked calcium signal; activity change, negative = inhibition, % (no concentration beside the values); 390,000 tested, 0.02% active; AID 624415; in the data active = activity change below about -50%; inconclusive = between about -30% and that limit;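 note: stimulus is agonist 54-4 at its EC80 concentration; % is set by controls: 0 for no effect and ±100 for the full control effect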
Target sequence (Q9GZU1 whole entry, looked up): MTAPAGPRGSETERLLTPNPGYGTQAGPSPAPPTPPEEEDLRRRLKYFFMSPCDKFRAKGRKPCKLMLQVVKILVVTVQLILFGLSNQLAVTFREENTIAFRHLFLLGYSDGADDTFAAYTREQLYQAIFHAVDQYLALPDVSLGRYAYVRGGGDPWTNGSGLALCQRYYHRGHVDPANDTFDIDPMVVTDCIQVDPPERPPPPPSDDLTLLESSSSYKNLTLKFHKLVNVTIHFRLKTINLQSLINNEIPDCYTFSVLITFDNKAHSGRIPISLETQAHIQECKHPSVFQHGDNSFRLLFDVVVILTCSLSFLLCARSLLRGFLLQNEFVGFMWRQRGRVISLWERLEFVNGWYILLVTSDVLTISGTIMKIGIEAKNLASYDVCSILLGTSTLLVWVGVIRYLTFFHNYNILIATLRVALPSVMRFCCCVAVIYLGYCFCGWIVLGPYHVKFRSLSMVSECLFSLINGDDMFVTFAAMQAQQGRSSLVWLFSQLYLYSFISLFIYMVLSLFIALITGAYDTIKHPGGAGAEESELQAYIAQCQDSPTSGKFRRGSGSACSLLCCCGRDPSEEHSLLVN
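Tet-induced TRPML1-DL cells loaded with Ca8 no-wash calcium dye were read kinetically on FDSS. Compound addition was followed by EC80 agonist 54-4 (4 uM final); inhibition was read over 110 s.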
TRPML1 ag: activates the human TRPML1 channel. TRPML1-expressing cells, Ca2+ dye fluorescence, FDSS. AID 624414. 410,000 tested, 0.12% active. activation, % (concentration not given with the values). Q9GZU1; in the data active = activation above about 50%; inconclusive = mostly about 30% to 49%; note: 0% is about no effect
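Tet-induced TRPML1-DL cells, 1,500 per well, cultured overnight, were loaded with a no-wash Ca2+ dye for 45–90 min. Calcium fluorescence was recorded on the FDSS for 110 s after compound addition, before the EC80 agonist (4 uM 54-4) was added.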
GLP1R inv ag: GLP-1 receptor (human) inverse agonism | Potency, µM (series often up to 38.3 µM), without a hit: at the highest dose activity change, negative = inhibition, actives largely listed as inhibitors | P43220 | 410,000 tested, 1.6% active | HEK293 GLP-1R CRE-luciferase, luminescence, 24 h; GLP-1R form is constitutively active | AID 624417; note: potency is the fitted concentration of half-maximal effect; % is set by controls: 0 for no effect and ±100 for the full control effect; nearly all actives have a fitted effect of over 55% in size
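GLP-1R inverse agonism mode: basal reporter luminescence in engineered HEK293 cells measured after one day of compound exposure at 37 deg C, with a 12 min room-temperature detection step.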
HEK293 tox: cytotoxicity counter-screen for GLP-1 receptor inverse agonists; 410,000 tested, 0.13% active; Potency, µM (doses to about 38.3 µM), for inactives: at the highest dose activity change, negative = inhibition, actives largely listed as inhibitors; HEK293 cAMP-luciferase reporter cells, luminescence, 24 h; AID 624418;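 note: loss of luciferase light is scored as toxicity; potency is the fitted concentration of half-maximal effect; % is set by controls: 0 for no effect and ±100 for the full control effect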
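Luminescence readout: signal drop marks cytotoxicity. Plated cells grew 12 h at 37 °C, 5% CO2, received 23 nL compound for 24 h, then got luciferase reagent, read after 12 min at RT.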
* marks the source's active call; other numbers are inactive results. Unless noted, calls come from the whole dose curve; as a rule, active = well fitted curve in the direction sought with a large enough effect; inconclusive = small, poorly fitted or top-dose-only effect, or another doubt; inactive = no such curve, though single readings can be large; an effect the other way counts as inactive or inconclusive.

What do the screens show for `CC(=O)N1N=C2c3ccccc3CCC2C1c1ccc(F)cc1` (configuration not stated)?
GLP1R ag: 14.8%; TRPML1 inh: 8.0; TRPML1 ag: 0.3; GLP1R inv ag: inconclusive; HEK293 tox: 10.0%

What do the screens show for `CN(C)CCNc1nc2sc3c(c2c(=O)n1Cc1ccccc1)CCCCC3`?
GLP1R ag: 10.5%; TRPML1 inh: -8.6; TRPML1 ag: -0.2; GLP1R inv ag: 1.12µM*; HEK293 tox: inconclusive

Results for O=C(Oc1ccc2c(c1)OCO2)c1cccs1 ?
GLP1R ag: 1.6%; TRPML1 inh: -50.1*; TRPML1 ag: -1.0; GLP1R inv ag: 10.3%; HEK293 tox: -7.2%

Results for Cc1nc(-c2ccc(C)c(N3CCN(C(=O)Nc4cccc(Cl)c4C)CC3)c2)no1 ?
GLP1R ag: -3.7%; TRPML1 inh: -5.8; TRPML1 ag: 2.6; GLP1R inv ag: 4.47µM*; HEK293 tox: 0.1%

What do the screens show for `Cc1onc(-c2c(F)cccc2Cl)c1C(=O)OCC(=O)NC(=O)NCC(C)C`?
GLP1R ag: 10.4%; TRPML1 inh: 6.9; TRPML1 ag: 1.1; GLP1R inv ag: 12.6µM*; HEK293 tox: -2.6%

Results for Cc1ccc(OCC(O)Cn2c(=N)n(Cc3ccccc3)c3ccccc32)cc1 (configuration not stated) ?
GLP1R ag: -4.7%; TRPML1 inh: -5.9; TRPML1 ag: -0.4; GLP1R inv ag: 11.2µM*; HEK293 tox: inconclusive

Results for O=C(CNc1ccc(Br)cc1)Nc1cccc(S(=O)(=O)N2CCCC2)c1 ?
GLP1R ag: 0.4%; TRPML1 inh: 9.0; TRPML1 ag: 1.1; GLP1R inv ag: inconclusive; HEK293 tox: -18.7%

How did O=C(c1cnc(N2CCCCC2)c2ccccc12)N1CCN(c2cccc(Cl)c2)CC1 do in these assays?
TRPML1 inh: -16.2; TRPML1 ag: 1.6; GLP1R inv ag: inconclusive; HEK293 tox: -25.3%

How did Cc1cc2nc3c(=O)[nH]c(=O)nc-3n(CC(O)C(O)C(O)CO)c2cc1C (configuration not stated) do in these assays?
GLP1R ag: -1.2%

Results for COc1ccc(CCNCC(=O)Nc2ccc(C)c(Br)c2)cc1OC ?
GLP1R ag: -2.6%; TRPML1 inh: 6.2; TRPML1 ag: -0.1; GLP1R inv ag: 11.2µM*; HEK293 tox: -10.0%

What do the screens show for `O=C(Nc1ccc2nc(SCC(=O)N3CCCc4ccccc43)sc2c1)c1ccccc1`?
TRPML1 inh: 0.3; TRPML1 ag: 1.8; GLP1R inv ag: inconclusive; HEK293 tox: -6.8%

What do the screens show for `CC(C)c1ccc(NC(=O)CSC2=Nc3ccccc3C3=NC(CC(=O)NC4CCCCC4)C(=O)N23)cc1` (configuration not stated)?
TRPML1 inh: 2.9; TRPML1 ag: 4.1; GLP1R inv ag: 10µM*; HEK293 tox: -11.8%

What do the screens show for `CC(CNC(=O)c1ccc2c(c1)nc1n2CCCCC1)c1ccccc1` (configuration not stated)?
TRPML1 inh: -6.4; TRPML1 ag: -0.3; GLP1R inv ag: inconclusive; HEK293 tox: -11.9%

What do the screens show for `O=C1N/C(=C/c2ccc(N3CCCC3)cc2)C(=O)N1c1ccccc1`?
GLP1R ag: 2.0%; TRPML1 inh: 6.8; TRPML1 ag: 4.4; GLP1R inv ag: 13.3%; HEK293 tox: -5.5%

How did CC(=O)OCC(NC(=O)C1CCCN1C(=O)OC(C)(C)C)C1OC(n2cc(F)c(=O)[nH]c2=O)C(OC(C)=O)C1OC(C)=O (configuration not stated) do in these assays?
TRPML1 inh: -3.5; TRPML1 ag: 0.6

Results for O=C(N/N=C/c1ccc(OC(F)F)cc1OC(F)F)c1ccc(Br)cc1 ?
GLP1R ag: 5.5%; TRPML1 inh: 2.6; TRPML1 ag: 1.4; GLP1R inv ag: inconclusive; HEK293 tox: 1.3%

Results for COc1ccc(/C=C/C(=O)Nc2ccc3nc4c(c(Nc5ccccc5OC)c3c2)CCCC4)cc1 ?
TRPML1 inh: -2.2; TRPML1 ag: 0.2; GLP1R inv ag: 8.91µM*; HEK293 tox: inconclusive

Results for CNc1nc(-c2ccc3c(c2)CCN3C(=O)CC(C)(C)C)c(C)s1 ?
GLP1R ag: -2.1%; TRPML1 inh: -0.5; TRPML1 ag: -0.5; GLP1R inv ag: inconclusive; HEK293 tox: -0.4%

How did CC(C)CCn1c(=O)c2cccnc2n(CC(=O)Nc2ccc(F)cc2)c1=O do in these assays?
TRPML1 inh: 2.6; TRPML1 ag: 0.0; GLP1R inv ag: -5.2%; HEK293 tox: -5.4%

What do the screens show for `C[C@@H]1CCCCO[C@@H](CN(C)Cc2ccc(Cl)c(Cl)c2)[C@@H](C)CN([C@H](C)CO)C(=O)c2cc(NC(=O)CCC(F)(F)F)ccc2O1`?
GLP1R ag: 1.1%; TRPML1 inh: 13.8; TRPML1 ag: 0.2; GLP1R inv ag: 2.82µM*; HEK293 tox: -22.0%

How did COc1ccc(C(C)C)cc1S(=O)(=O)NCCc1c(C)[nH]c2c(Cl)cccc12 do in these assays?
TRPML1 inh: 17.9; TRPML1 ag: 4.4; GLP1R inv ag: inconclusive; HEK293 tox: -26.7%

Results for O=C(NCc1ccccn1)Nc1cc(Cl)ccc1Cl ?
GLP1R ag: 6.1%; TRPML1 inh: -2.1; TRPML1 ag: -0.4; GLP1R inv ag: -27.9%; HEK293 tox: 0.5%

What do the screens show for `O=S(=O)(c1cccs1)N1CN(Cc2cccs2)c2nc3ccccc3nc21`?
GLP1R ag: 5.7%; TRPML1 inh: 38.6; TRPML1 ag: -0.3; GLP1R inv ag: 10µM*; HEK293 tox: -1.9%

Results for CCOC(=O)c1cc(OCc2csc(-c3ccccc3)n2)cc(C(=O)OCC)c1 ?
TRPML1 ag: 0.5

How did Cc1ccc(S(=O)(=O)N2CCCCC2)cc1NC(=O)Cn1ncc(Cl)c(Cl)c1=O do in these assays?
GLP1R ag: -13.7%; TRPML1 inh: -16.9; TRPML1 ag: 1.3; GLP1R inv ag: 10µM*; HEK293 tox: inconclusive

What do the screens show for `CCNC(=S)N1N=C2c3ccccc3CCC2C1c1ccc(F)cc1` (configuration not stated)?
GLP1R ag: -17.6%; TRPML1 inh: 69.5; TRPML1 ag: 1.4; GLP1R inv ag: 3.55µM*; HEK293 tox: inconclusive

Results for CCN(CC)c1nc(-c2ccccn2)nc(-c2ccccc2)c1C#N ?
GLP1R ag: 16.7%; TRPML1 inh: 31.4; TRPML1 ag: 3.0; GLP1R inv ag: 12.6µM*; HEK293 tox: inconclusive

How did NC(=S)NN=C1c2ccccc2-c2ccccc21 do in these assays?
GLP1R ag: 17.1%; TRPML1 inh: -1.8; TRPML1 ag: 1.5; GLP1R inv ag: inconclusive; HEK293 tox: 1.41µM*

What do the screens show for `Cc1ccc(NC(=O)C(c2ccccc2)N2Cc3ccccc3C2=O)cc1Cl` (configuration not stated)?
TRPML1 inh: -6.6; TRPML1 ag: 0.9; GLP1R inv ag: -0.1%; HEK293 tox: 1.5%

How did COc1ccc(CNc2ncnc3c2c(-c2ccccc2)cn3-c2ccccc2)cc1 do in these assays?
TRPML1 inh: -20.3; TRPML1 ag: 19.2; GLP1R inv ag: 6.31µM*; HEK293 tox: 0.4%

What do the screens show for `CC1(C)CC(NCCN2CCN(C3=CC(=C(C#N)C#N)CC(C)(C)C3)CC2)=CC(=C(C#N)C#N)C1`?
GLP1R ag: -3.1%; TRPML1 inh: 16.5; TRPML1 ag: 1.3; GLP1R inv ag: 9.3%; HEK293 tox: -2.8%

High-throughput results from PubChem.
